Unmarked numbers belong to inactive results. Calls come from the whole dose curve; as a rule, active = well fitted cell-killing curve with a large enough effect; inconclusive = small, poorly fitted or top-dose-only effect; inactive = flat fitted curve, though single readings scatter.

A short description of the assay: MultiTox-Fluor Cytotoxicity Assay - LYMP1-003 - Live Cells (AID 962).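 Note: 0% = DMSO only and full loss = 92 µM tetraoctylammonium bromide; cytotoxic hits lower the live-cell protease signal.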 The note with it: LYMP1-003 lymphoblastoid cells, MultiTox-Fluor live-cell protease fluorescence; series mostly up to 92.2 µM; activity change, negative = fewer live cells: at the top concentration. The text has this:
NIH Chemical Genomics Center [NCGC]
NIH Molecular Libraries Screening Centers Network [MLSCN]
National Institutes of Environmental Health Sciences [NIEHS]
National Toxicology Program [NTP]
We have developed a 1536-well cell-based assay for quantitative high throughput screening (qHTS) against a number of cell lines to determine in vitro cytotoxicity of small molecules. This particular assay uses a human lymphoblastoid cell line (LYMP1-003) purchased from Coriell Institute.
NCGC Assay Protocol Summary:
The MultiTox-Fluor Cytotoxicity Assay (Promega) is a homogeneous method to simultaneously measure the relative number of live and dead cells in culture by detecting changes in cell membrane integrity. There are two fluorogenic peptide substrates in the assay reagent. Viable cells are determined when the cell-permeant substrate (GF-AFC) enters the cell and is cleaved by protease from live cells resulting in liberated fluorophore. This live-cell protease activity restricted to viable cells is proportional to cell number. The dead cells are determined by using fluorogenic cell-impermeant peptide substrate (bis-AAF-R110) which cleaved by dead cell proteases leaking from damaged cell membrane.
Using the MultiTox-Fluor Cytotoxicity Assay, the relative number of live cells was measured in the lymphoblastoid cell line with complete culture medium following compound treatment for 16 hours. The assay was performed in opaque black Kalypsys 1536-well plates. In the screen, tetraoctylammonium bromide was used as positive control. Library compounds were measured for their ability to cause acute toxicity in the cell line, as reflected by a decrease in live cell protease activity, in a concentration-dependent manner. […] AC50 values were determined from concentration-response data modeled with the standard Hill equation.
qHTS protocol for MultiTox-Fluor Cytotoxicity assay
[Step] [Parameter] [Value] [Description]
1. Reagent; 5 uL; 2500 lymphoblastoid cells/well
2. Time; 5 hr; 37 C incubation
4. Controls; 23 nL; Tetraoctylammonium bromide 6.4pM to 92 uM
5. Time; 16 hr; 37 C incubation
6. Reagent; 5 uL; MuliTox-Fluor Assay reagent
7. Time; 60 min; Room Temperature
8. Detection; live-cell fluorescence (Ex/Em=405/510); EnVision plate reader
Keywords: cell viability, cytotoxicity, lymphoblastoid cell line, fluorescence, NTPHTS, NTPHTS_NCGC, NIEHS, EPA, DSSTox, MLSMR, MLSCN, NIH Roadmap, qHTS, NCGC
Regarding `COc1ccc(N=[N+]([O-])c2ccc(OC)cc2)cc1`, the “activity change, negative = fewer live cells” value (“activity change” below) was -5.79%. Take `O=[N+]([O-])c1cc(C(F)(F)F)ccc1Cl`: the “activity change” value is -2.99%.

For the compound `CC(=O)OCc1ccco1`, the “activity change” value was 1.91%. `CC(=O)OC(C)=O`: the “activity change” value is -2.68%.

In the case of `C=CCCCC`, the “activity change” value was -0.173%. For `c1ccc2c(c1)ccc1ncccc12` the value was -5.14%. `CC(C)(C)c1ccc(OCC2CO2)cc1` (stereo not given): the “activity change” value was -0.394%. Next, `C=CCCC`: 0.711%; `CNC(=O)N(c1ccccc1)c1ccccc1`: -6.09%; `CC(C)c1ccccc1`: -8.96%.

As for `C=CC(=O)NC(C)C`, the “activity change” value was -6.31%.

For the compound `ClC/C=C/CCl`, the “activity change” value was -8.76%. For the compound `ICCc1ccccc1`, the “activity change” value is -13%. Next, `CCCCC(CC)COC(=O)CCCCC(=O)OCC(CC)CCCC` (stereo not given): -3.82%; `O=[N+]([O-])c1ccc2nc[nH]c2c1`: -4.46%; `Cc1ccc2c(c1[N+](=O)[O-])C(=O)c1ccccc1C2=O`: -21.3%.

As for `CC(CCl)OC(C)CCl` (stereo not given), the “activity change” value was -0.577%. Turning to `CC(=O)OC(C)C`, the “activity change” value was -6.15%. Regarding `CC(=O)c1cccc([N+](=O)[O-])c1`, the “activity change” value was -0.468%. `C=CCCCCCC`: the “activity change” value was -2.67%. With `Cc1cccc(C)c1[N+](=O)[O-]`, the “activity change” value was 0.546%. As to `O=C1NC(=O)c2cc([N+](=O)[O-])ccc21`, the “activity change” value is -4.45%. As for `[O-]/[N+](=N\O)c1ccccc1`, the “activity change” value is 3.34%. For `CC(=O)c1cc(C)oc1C` the value was 0.646%. On to `CCC1CO1` (stereo not given), for which the “activity change” value is -2.44%. As for `NS(=O)(=O)O`, the “activity change” value is -6.62%. Next, `Nc1cccc(O)c1`: -3.18%; `Cc1cc(C)cc(N)c1`: -1.84%; `O=C1CCCCC1`: -5.86%.

`CC1CCCO1` (stereo not given): the “activity change” value is -5.71%.

Take `CCNc1cc(O)ccc1C`: the “activity change” value was -8.17%. Next, `C=C(C)C(N)=O`: -1.02%. Turning to `Nc1cccc(S(=O)(=O)O)c1`, the “activity change” value was -12.5%. As to `Cc1ccc2oc(=O)ccc2c1`, the “activity change” value was -3.29%. As for `C=C(C)C(=O)OCC(C)C`, the “activity change” value was -0.968%. For `COc1ccccc1[N+](=O)[O-]` the value was -1.52%; for `CN(C)CCCCl`, -6.42%; for `Cc1ccc(C)cc1`, -4.69%. Consider `CCCC(C)CO` (stereo not given), for which the “activity change” value was -0.191%. Next, `O=C(O)c1ccccc1C(=O)O`: 2.81%.
